Screening results from PubChem BioAssay.
Most compounds without a hit are left out; they make up all but 9.9% or so of the library.
KB-3-1 cytotox: KB-3-1 parental cell cytotoxicity; KB-3-1 viability, CellTiter-Glo ATP luminescence, 72 h; Potency, µM (titrated, usually from 46.1 µM), most hits filed as cytotoxic; 1.4% of 400,000 active; AID 1347075; further: potency means the concentration at half of the fitted maximal effect; on the % scale 0 is the no-effect control and ±100 the full control effect; nearly all actives have a fitted effect of over 60% in size
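Here the drug-naive KB-3-1 line serves as comparator for MDR sub-line selectivity; cells received compound titrations, 72 h at 37 °C, then CellTiter-Glo readout.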
SW480 rerep: inducers of DNA re-replication in SW480 colon cancer cells; SW480 DNA re-replication, Hoechst DNA content imaging, 48 h; Potency, µM (titrated, usually from 46.1 µM), for the others: top-dose re-replication activation, actives largely listed as activators; 1.8% of 340,000 active; AID 624297; further: potency means the concentration at half of the fitted maximal effect; % of control where 0% means no effect; nearly all actives have a fitted effect of over 55% in size
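Quantitative HTS format with DMSO vehicle controls; 48 hr drug incubation at 37 C, then 40 min Hoechst staining and scanning imager measurement at 405 nm excitation.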
KB-V1 cytotox: KB-V1 MDR subline cytotoxicity; KB-V1 MDR cells viability, CellTiter-Glo, 72 h; Potency, µM (titrated, usually from 46.1 µM), most hits filed as cytotoxic; 3.4% of 400,000 active; further: potency means the concentration at half of the fitted maximal effect; on the % scale 0 is the no-effect control and ±100 the full control effect; nearly all actives have a fitted effect of over 60% in size
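Cytotoxicity via CellTiter-Glo luminescence after 72 h compound exposure at 37 degrees C. Cells: drug-selected KB-V1 line, DMEM phenol-red free plus 10% FBS. Compounds tested at multiple concentrations; normalized data fitted to concentration-effect curves.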
MCF10A rereplic: induces DNA re-replication in MCF 10a normal breast cells | 2.9% of 350,000 active | Potency, µM (top dose mostly 46.1 µM), for the others: at the highest dose activity, positive = re-replication, hits mostly activators | MCF 10A DNA re-replication, Hoechst nuclear intensity, 48 h; further: potency means the concentration at half of the fitted maximal effect; % of control where 0% means no effect; nearly all actives have a fitted effect of over 50% in size
IL1B secr inh: inflammasome signaling inhibition, IL-1 beta readout | THP-1 LPS/ATP IL-1B secretion, AlphaLISA, 16 h; stronger effect = lower value | activity change, % at 57.5 µM | 4.7% of 360,000 active | AID 743279; in the data active means activity change below about -50%; inconclusive means mostly about -30% to -49%; further: on the % scale 0 is the no-effect control and ±100 the full control effect
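Secreted IL-1B measured by AlphaLISA bead assay after 16 h compound exposure of THP-1 cells; compounds (final up to 57.5 uM) added 1 h before LPS (250 ng/mL) and ATP (1.25 mM) stimulation; lower signal means less secretion.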
An asterisk follows results filed as active; i = inactive; ? = inconclusive; . = no result shown; [ ] = another dose, or the depositor's remark. Unless noted, the call rests on the fitted dose curve; in most records, active means well fitted curve in the direction sought with a large enough effect; inconclusive means small, poorly fitted or top-dose-only effect, or another doubt; inactive means no such curve, though single readings can be large; an effect the other way counts as inactive or inconclusive.

SMILES	KB-3-1 cytotox	SW480 rerep	KB-V1 cytotox	MCF10A rereplic	IL1B secr inh
CCc1nnc(NC(=O)CCNC(=O)c2ccco2)s1	i	-24%	i	4%	-4
Cc1ccc(C(=O)N2N=C(c3ccc(Br)cc3)CC2c2ccccc2O)cc1 (centres undefined)	?	10%	?	18µM*	-94*
O=C(Nc1cccc(Cl)c1)N1CCSc2cc(Cl)ccc21	i	1%	18µM*	3%	-18
COc1ccc(N2CCN(C(=O)C3Cc4ccccc4N3C(C)=O)CC2)cc1 (centres undefined)	i	.	i	.	.
O=C(c1ccco1)N1CCN(Cc2cc(=O)c(OCc3ccccc3F)co2)CC1	i	121%	i	-3%	2
O=C(O)c1ccccc1NS(=O)(=O)c1ccc(NNC(=S)Nc2ccc(OC(F)F)cc2)c([N+](=O)[O-])c1	?	-8%	i	2%	-51*
CO/N=C/c1ccc(N2CCN(C(=O)c3cccc(C(F)(F)F)c3)CC2)c([N+](=O)[O-])c1	?	?	10µM*	8%	-23
Cc1cc(-c2n[nH]c(=S)n2/N=C/C(Cl)=C/c2ccccc2)n[nH]1	?	?	21µM*	4.6µM*	-97*
O=[N+]([O-])c1ccc(CSc2nc3ccccc3[nH]2)cc1	i	2%	21µM*	4%	-23
O=C(NCCCN1CCOCC1)C(=O)N/N=C/c1c2ccccc2cc2ccccc12	5.8µM*	23µM*	10µM*	?	47
CCN(C(=O)COC(=O)CCOc1ccc(C(C)(C)C)cc1)c1c(N)n(Cc2ccccc2)c(=O)[nH]c1=O	26µM*	0%	i	23µM*	-16
COc1cccc(C(=O)NC(C)c2ccc(-c3ccccc3)cc2)c1OC (centres undefined)	i	?	i	?	-64*
CCOC(=O)N1CCC(Nc2c(N3CCN(c4cc(Cl)ccc4C)CC3)c(=O)c2=O)CC1	?	4%	?	11%	-11
Cc1cccc(C)c1NC(=O)Nc1ccc(S(N)(=O)=O)cc1	i	-18%	i	-2%	-3
CCCC(=O)Nc1cccc(NC(=O)c2cccc([N+](=O)[O-])c2C)c1	i	-5%	?	11%	0
Cc1cccc(NCC(=O)N/N=C/c2cccc(Br)c2)c1	i	-2%	?	26%	?
COC(=O)[C@]12CCCCC=C1N(Cc1ccc(Cl)cc1Cl)C(=O)[C@H](CC(=O)NCCc1ccccc1OC)C2	?	.	?	.	-61*
O=C(Nc1ccc([N+](=O)[O-])cc1)Nc1nc(-c2ccc(Cl)s2)cs1	2.9µM*	-45%	?	2.9µM*	-99*
CC(=O)NCc1ccc(S(=O)(=O)NC(C(=O)O)C(C)C)cc1 (centres undefined)	i	-3%	i	3%	9
COc1ccc(NC(=O)COC(=O)CNS(=O)(=O)c2ccc(F)c(F)c2F)cc1OC	i	1%	i	17%	20
O=C(CN1CCN(S(=O)(=O)N2CCOCC2)CC1)Nc1cc(Cl)ccc1Cl	i	0%	?	0%	4
CCSc1ncc(Cl)c(C(=O)Nc2c(C(=O)c3ccc(C)c(F)c3)oc3ccccc23)n1	i	.	i	.	.
COc1ccc([N+](=O)[O-])cc1NC(=O)Nc1cccc(Cl)c1	5.2µM*	?	2.9µM*	0%	-19
Cc1ccc(Cn2c(C(=O)O)c(CNCc3cccs3)c3ccc(C)cc32)cc1	i	.	i	.	.
Fc1ccc2nc(C3CCCCN3Cc3nc(CC4CC4)no3)[nH]c2c1 (centres undefined)	i	-2%	?	12%	-65*
SMILES	KB-3-1 cytotox	SW480 rerep	KB-V1 cytotox	MCF10A rereplic	IL1B secr inh
O=S(=O)(c1ccccc1)N(c1ccccc1)S(=O)(=O)c1ccccc1	?	7%	9.2µM*	10%	-5
COC(=O)CSC1=C(C#N)C(c2ccc(F)cc2)CC(=O)N1 (centres undefined)	i	-3%	i	1%	19
COc1ccc(C(=O)/C=C/c2ccc(OC)c(CN3CCOCC3)c2)cc1	?	?	15µM*	?	-100*
COc1cc2c(cc1OC)C(c1cccc(C)c1)CC(=O)N2 (centres undefined)	i	4.1µM*	i	-6%	12
COc1ccccc1-c1sc2ccccc2c1C#Cc1ccc(N(C)C)cc1	i	8.2µM*	i	?	3
COc1ccc(CCNCCC(=O)Nc2c(C)cc(C)cc2C)cc1OC	i	2%	i	5%	-64*
O=C(Nc1ccc2c(c1)C(=O)N(c1ccccc1)C2=O)c1cccs1	i	14%	i	?	?
Cc1cc(C)c2sc(N3CCN(C(=O)C4CC4)CC3)nc2c1	i	.	i	.	.
COc1ccc(CCNC(=O)CSc2cccc3cccnc23)cc1OC	i	14%	i	-31%	-98*
COc1ccc(OC)c(C(=O)c2ccc(C(=O)Nc3ccccc3)cc2)c1	i	-10%	23µM*	4%	-13
COc1ccccc1NS(=O)(=O)c1cccc(NC(=O)Nc2cccc(Cl)c2)c1	?	?	i	?	-65*
CC(=O)Nc1ccc(-c2cc(-c3ccccc3)nc(-c3ccccc3)n2)cc1	i	1%	i	?	3
Cc1ccc(OCC(O)CNCc2ccc(F)cc2)cc1 (centres undefined)	i	0%	i	11%	-78*
Cc1cccc(Nc2nnc(SCC(=O)NC3CCCc4ccccc43)s2)c1 (centres undefined)	?	-4%	?	?	-55*
Cc1ccc(C2=NOC(=O)/C2=C\c2ccccc2)cc1	i	-13%	i	-1%	-12
CCN(CC)CC(=O)Nc1c(C)cccc1C	i	3%	i	?	-6
CCCCCCCCN1C(=O)[C@H](CC(=O)NCC2CCCCC2)C[C@@]2(C(=O)OC)CC(C)(C)CC=C12	i	.	?	.	-6
CCOc1ccc(N(CC(=O)Nc2ccc(C)c(C)c2)S(C)(=O)=O)cc1	i	2%	?	?	-2
Cn1nc(NC(=O)C(F)(F)F)c2ncc(-c3ccc(Cl)cc3)nc21	?	2%	i	-9%	-15
COc1cccc(/C=N/Nc2nccnc2Cl)c1O	?	0.26µM*	i	5.8µM*	111
Cc1[nH]c2ccccc2c1C(=O)CSc1nc2ccccc2c(=O)n1CCCN1CCOCC1	i	4%	i	15µM*	?
Cc1cc(C(=O)N2CCN(c3ccc([N+](=O)[O-])cc3)CC2)co1	i	3%	i	3%	-5
